In the supplement of paper PMC6279402:
Structures can show the parent of a compound that is named as a salt. ± gives the standard deviation of the averaged measurements.

System: A549
Experiment: relative viability (normalised to negative control = 1, bortezomib = 0) (fraction); higher = less cytotoxic
Conditions: inflammatory serum-free RHB-A with cytokines + LPS; 5 d + 24 h CellTiter-Blue; compound 30 nM; GSK126 pretreatment: none (vehicle)

| SMILES | relative viability |
| --- | --- |
| CN(c1ncccc1CNc1nc(Nc2ccc3c(c2)CC(=O)N3)ncc1C(F)(F)F)S(C)(=O)=O | 0.907 ± 0.16 |
| COc1cc(N2CCC(N3CCN(C)CC3)CC2)ccc1Nc1ncc(Cl)c(Nc2ccccc2S(=O)(=O)C(C)C)n1 | 0.605 ± 0.022 |
| Cc1c2oc3c(C)ccc(C(=O)N[C@@H]4C(=O)N[C@H](C(C)C)C(=O)N5CCC[C@H]5C(=O)N(C)CC(=O)N(C)[C@@H](C(C)C)C(=O)O[C@@H]4C)c3nc-2c(C(=O)N[C@@H]2C(=O)N[C@H](C(C)C)C(=O)N3CCC[C@H]3C(=O)N(C)CC(=O)N(C)[C@@H](C(C)C)C(=O)O[C@@H]2C)c(N)c1=O [Dactinomycin] | 0.00574 ± 0.0057 |
| C=CC(=O)Nc1cccc(Oc2nc(Nc3ccc(N4CCN(C)CC4)cc3)ncc2Cl)c1 | 0.82 ± 0.095 |
| CC[C@H](Nc1ncnc2nc[nH]c12)c1nc2cccc(F)c2c(=O)n1-c1ccccc1 | 0.876 ± 0.1 |
| COc1cc(Nc2ncc3c(n2)-c2ccc(Cl)cc2C(c2c(F)cccc2OC)=NC3)ccc1C(=O)O | 0.821 ± 0.044 |
| O=P(O)(O)C(O)(Cn1ccnc1)P(=O)(O)O [Zoledronic acid; Zolendronic acid] | 0.924 ± 0.15 |
| COc1cc([C@@H]2c3cc4c(cc3[C@@H](O[C@@H]3O[C@@H]5CO[C@@H](C)O[C@H]5[C@H](O)[C@H]3O)[C@H]3COC(=O)[C@H]23)OCO4)cc(OC)c1O [Etoposide] | 0.935 ± 0.037 |
| CO[C@H]1C[C@@H]2CC[C@@H](C)[C@@](O)(O2)C(=O)C(=O)N2CCCC[C@H]2C(=O)O[C@H]([C@H](C)C[C@@H]2CC[C@@H](OC(=O)C(C)(CO)CO)[C@H](OC)C2)CC(=O)[C@H](C)/C=C(\C)[C@@H](O)[C@@H](OC)C(=O)[C@H](C)C[C@H](C)/C=C/C=C/C=C/1C [CCI-779; Temsirolimus] | 0.541 ± 0.034 |
| CCN(CCO)CCCOc1ccc2c(Nc3cc(CC(=O)Nc4cccc(F)c4)[nH]n3)ncnc2c1 [AZD1152-HQPA(Barasertib)] | 0.714 ± 0.031 |
| CNC(=O)CN1CCC(Oc2cc3c(Nc4cccc(Cl)c4F)ncnc3cc2OC)CC1 | 0.525 ± 0.058 |
| Oc1cccc(-c2nc(N3CCOCC3)c3oc4ncccc4c3n2)c1 | 0.805 ± 0.11 |
| Cn1cnc(-c2cc3nccc(Oc4ccc(NC(=S)NC(=O)Cc5ccccc5)cc4F)c3s2)c1 | 0.832 ± 0.051 |
| COc1c2occc2cc2ccc(=O)oc12 [Methoxsalen] | 0.883 ± 0.11 |
| CN(N=O)C(=O)N[C@@H]1[C@@H](O)[C@H](O)[C@@H](CO)O[C@@H]1O [Streptozocin] | 0.903 ± 0.13 |
| O=C(Nc1c[nH]nc1-c1nc2ccc(CN3CCOCC3)cc2[nH]1)NC1CC1 | 0.663 ± 0.021 |
| C/C(=C\c1csc(C)n1)[C@@H]1C[C@@H]2O[C@]2(C)CCC[C@H](C)[C@H](O)[C@@H](C)C(=O)C(C)(C)[C@@H](O)CC(=O)N1 [Ixabepilone] | 0.269 ± 0.068 |
| CCCS(=O)(=O)Nc1ccc(F)c(C(=O)c2c[nH]c3ncc(Cl)cc23)c1F | 0.725 ± 0.028 |
| CCCNC(=O)Nc1ccc(Oc2ncnc3cc(OC)c(OC)cc23)cc1Cl | 0.752 ± 0.01 |
| Nc1nc(Cl)nc2c1ncn2[C@H]1C[C@H](O)[C@@H](CO)O1 [Cladribine] | 0.729 ± 0.099 |
| O=c1cc(N2CCOCC2)oc2c(-c3cccc4c3sc3ccccc34)cccc12 | 0.869 ± 0.057 |
| S=c1[nH]cnc2nc[nH]c12 [Mercaptopurine] | 0.969 ± 0.053 |
| Cc1[nH]nc2ccc(-c3cncc(OC[C@@H](N)Cc4ccccc4)c3)cc12 | 0.766 ± 0.094 |
| CC(=O)Nc1nc(C)c(-c2ccc(Cl)c(S(=O)(=O)NCCO)c2)s1 | 0.678 ± 0.015 |
| CNC(=O)c1cc(Oc2ccc(NC(=O)Nc3ccc(Cl)c(C(F)(F)F)c3)c(F)c2)ccn1 [Regorafenib; BAY 73-4506(Regorafenib)] | 0.892 ± 0.016 |
| C=CC(=O)Nc1cccc(Sc2nc(Nc3ccc(N4CCN(C)CC4)cc3)ncc2Cl)c1 | 0.815 ± 0.085 |

Same assay, conditions: inflammatory serum-free RHB-A with cytokines + LPS; 5 d + 24 h CellTiter-Blue; compound 300 nM; GSK126 pretreatment: 5 uM GSK126

| SMILES | relative viability |
| --- | --- |
| Cc1ccc(C(=O)Nc2cccc(C(F)(F)F)c2)cc1Nc1nc(-c2cccnc2)nc2c1cnn2C | 1.01 ± 0.13 |
| O=c1ncn2nc(Sc3ccc(F)cc3F)ccc2c1-c1c(Cl)cccc1Cl | 1.12 ± 0.12 |
| C=CC(=O)Nc1cc2c(Nc3ccc(F)c(Cl)c3)ncnc2cc1OCCCN1CCOCC1 [CI-1033(Canertinib)] | 0.483 ± 0.028 |
| Cc1ccc(NC(=O)c2ccc(CN3CCN(C)CC3)cc2)cc1Nc1nccc(-c2cccnc2)n1 | 0.976 ± 0.13 |
| Cc1cc(Nc2cc(N3CCN(C)CC3)nc(/C=C/c3ccccc3)n2)n[nH]1 | 0.827 ± 0.17 |
| NC(N)=NC(N)=NCCc1ccccc1 [Phenformin hydrochloride] | 0.955 ± 0.058 |
| CCS(=O)(=O)c1cccc(-c2cc(C(=O)NC3CCN(C)CC3)c(C)c3[nH]c4ncc(C)cc4c23)c1 | 0.553 ± 0.083 |
| COc1cc2ncnc(Nc3cccc(Br)c3)c2cc1OC | 0.537 ± 0.17 |
| Cc1ncc(-c2ccnc(Nc3ccc(S(C)(=O)=O)cc3)n2)n1C(C)C | 0.675 ± 0.062 |
| CC(=O)O[C@H]1C(=O)[C@@]2(C)[C@H]([C@H](OC(=O)c3ccccc3)[C@]3(O)C[C@H](OC(=O)[C@H](O)[C@@H](NC(=O)c4ccccc4)c4ccccc4)C(C)=C1C3(C)C)[C@]1(OC(C)=O)CO[C@@H]1C[C@@H]2O [Paclitaxel; Taxol] | 0.368 ± 0.077 |
| CC(=O)O[C@@]12CO[C@@H]1C[C@H](O)[C@@]1(C)C(=O)[C@H](O)C3=C(C)[C@@H](OC(=O)[C@H](O)[C@@H](NC(=O)OC(C)(C)C)c4ccccc4)C[C@@](O)([C@@H](OC(=O)c4ccccc4)[C@H]21)C3(C)C [Docetaxel] | 0.583 ± 0.053 |
| CN(c1ncccc1CNc1nc(Nc2ccc3c(c2)CC(=O)N3)ncc1C(F)(F)F)S(C)(=O)=O | 0.907 ± 0.12 |
| COc1cc(N2CCC(N3CCN(C)CC3)CC2)ccc1Nc1ncc(Cl)c(Nc2ccccc2S(=O)(=O)C(C)C)n1 | 0.211 ± 0.019 |
| Cc1c2oc3c(C)ccc(C(=O)N[C@@H]4C(=O)N[C@H](C(C)C)C(=O)N5CCC[C@H]5C(=O)N(C)CC(=O)N(C)[C@@H](C(C)C)C(=O)O[C@@H]4C)c3nc-2c(C(=O)N[C@@H]2C(=O)N[C@H](C(C)C)C(=O)N3CCC[C@H]3C(=O)N(C)CC(=O)N(C)[C@@H](C(C)C)C(=O)O[C@@H]2C)c(N)c1=O [Dactinomycin] | -0.00171 ± 0.00059 |
| C=CC(=O)Nc1cccc(Oc2nc(Nc3ccc(N4CCN(C)CC4)cc3)ncc2Cl)c1 | 0.132 ± 0.07 |
| CC[C@H](Nc1ncnc2nc[nH]c12)c1nc2cccc(F)c2c(=O)n1-c1ccccc1 | 0.878 ± 0.08 |
| COc1cc(Nc2ncc3c(n2)-c2ccc(Cl)cc2C(c2c(F)cccc2OC)=NC3)ccc1C(=O)O | 0.523 ± 0.11 |
| O=P(O)(O)C(O)(Cn1ccnc1)P(=O)(O)O [Zoledronic acid; Zolendronic acid] | 1.09 ± 0.12 |
| COc1cc([C@@H]2c3cc4c(cc3[C@@H](O[C@@H]3O[C@@H]5CO[C@@H](C)O[C@H]5[C@H](O)[C@H]3O)[C@H]3COC(=O)[C@H]23)OCO4)cc(OC)c1O [Etoposide] | 0.985 ± 0.046 |

| SMILES | relative viability |
| --- | --- |
| CO[C@H]1C[C@@H]2CC[C@@H](C)[C@@](O)(O2)C(=O)C(=O)N2CCCC[C@H]2C(=O)O[C@H]([C@H](C)C[C@@H]2CC[C@@H](OC(=O)C(C)(CO)CO)[C@H](OC)C2)CC(=O)[C@H](C)/C=C(\C)[C@@H](O)[C@@H](OC)C(=O)[C@H](C)C[C@H](C)/C=C/C=C/C=C/1C [CCI-779; Temsirolimus] | 0.46 ± 0.069 |
| CCN(CCO)CCCOc1ccc2c(Nc3cc(CC(=O)Nc4cccc(F)c4)[nH]n3)ncnc2c1 [AZD1152-HQPA(Barasertib)] | 0.813 ± 0.13 |
| CNC(=O)CN1CCC(Oc2cc3c(Nc4cccc(Cl)c4F)ncnc3cc2OC)CC1 | 0.346 ± 0.075 |
| Oc1cccc(-c2nc(N3CCOCC3)c3oc4ncccc4c3n2)c1 | 0.113 ± 0.011 |
| Cn1cnc(-c2cc3nccc(Oc4ccc(NC(=S)NC(=O)Cc5ccccc5)cc4F)c3s2)c1 | 0.838 ± 0.093 |
| COc1c2occc2cc2ccc(=O)oc12 [Methoxsalen] | 0.881 ± 0.026 |
| CN(N=O)C(=O)N[C@@H]1[C@@H](O)[C@H](O)[C@@H](CO)O[C@@H]1O [Streptozocin] | 1.01 ± 0.15 |
| O=C(Nc1c[nH]nc1-c1nc2ccc(CN3CCOCC3)cc2[nH]1)NC1CC1 | 0.336 ± 0.034 |
| C/C(=C\c1csc(C)n1)[C@@H]1C[C@@H]2O[C@]2(C)CCC[C@H](C)[C@H](O)[C@@H](C)C(=O)C(C)(C)[C@@H](O)CC(=O)N1 [Ixabepilone] | 0.386 ± 0.016 |
| CCCS(=O)(=O)Nc1ccc(F)c(C(=O)c2c[nH]c3ncc(Cl)cc23)c1F | 0.851 ± 0.19 |
| CCCNC(=O)Nc1ccc(Oc2ncnc3cc(OC)c(OC)cc23)cc1Cl | 0.775 ± 0.19 |
| Nc1nc(Cl)nc2c1ncn2[C@H]1C[C@H](O)[C@@H](CO)O1 [Cladribine] | 0.386 ± 0.1 |
| O=c1cc(N2CCOCC2)oc2c(-c3cccc4c3sc3ccccc34)cccc12 | 0.922 ± 0.055 |
| S=c1[nH]cnc2nc[nH]c12 [Mercaptopurine] | 0.958 ± 0.067 |
| Cc1[nH]nc2ccc(-c3cncc(OC[C@@H](N)Cc4ccccc4)c3)cc12 | 0.17 ± 0.011 |
| CC(=O)Nc1nc(C)c(-c2ccc(Cl)c(S(=O)(=O)NCCO)c2)s1 | 0.487 ± 0.16 |
| CNC(=O)c1cc(Oc2ccc(NC(=O)Nc3ccc(Cl)c(C(F)(F)F)c3)c(F)c2)ccn1 [Regorafenib; BAY 73-4506(Regorafenib)] | 1.02 ± 0.031 |
| C=CC(=O)Nc1cccc(Sc2nc(Nc3ccc(N4CCN(C)CC4)cc3)ncc2Cl)c1 | 0.475 ± 0.1 |
